Results filed as inconclusive are left out. Calls of active or inactive are those of the source. Unless noted, calls follow the shape of the dose curve; as a rule, active = well fitted curve in the direction sought with a large enough effect; inconclusive = small, poorly fitted or top-dose-only effect, or another doubt; inactive = no such curve, though single readings can be large; an effect the other way counts as inactive or inconclusive.
Columns and labels:
[1] = test system: Zika virus NS2B-NS3 protease; test: Primary screen GU AMC qHTS for Zika virus inhibitors (AID 1347154);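 also: 0% = no-inhibitor control and -100% = no-enzyme control; nearly all actives have a fitted effect of over 70% in size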
Outline: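 Fluorogenic AMC-substrate cleavage by noncovalent NS2B-NS3 protease complex (25 nM, pH 8.0 Tris buffer with Tween 20) followed for 15 minutes at room temperature (~20% conversion). Percent inhibition from ex340/em450 signal change, fitted by 4-parameter Hill equation.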

[2] = Counterscreen qHTS for small molecule stabilizers of the endoplasmic reticulum resident proteome: GLuc-NoTag assay (AID 1508627);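 also: SH-SY5Y cells given compound then 100 nM thapsigargin to empty ER calcium; series mostly up to about 76 µM; 0% = thapsigargin alone and -100% = DMSO vehicle control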
Outline: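 Counterscreen line: SH-SY5Y-GLuc-NoTag cells, treated with compound 19 hr before a 4 hr, 100 nM thapsigargin calcium depletion. Secreted Gaussia luciferase in the medium was measured by luminescence after coelenterazine was added (0.07x final), with cells unlysed.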

[3] = Confirmatory qHTS for small molecule stabilizers of the endoplasmic reticulum resident proteome: Secreted ER Calcium Modulated Protein (SERCaMP) assay (AID 1508628); also: series mostly up to about 76 µM; % is scaled to controls: 0 for no effect and ±100 for the full control effect; nearly all actives have a fitted effect of over 40% in size
Outline: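 GLuc-SERCaMP-expressing SH-SY5Y cells, pretreated 16 h with compound, are challenged with thapsigargin to empty ER calcium stores; after 4 h, coelenterazine is added directly to the medium and luminescence is imaged.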

[4] = Primary qHTS for small molecule stabilizers of the endoplasmic reticulum resident proteome: Secreted ER Calcium Modulated Protein (SERCaMP) assay (AID 1508630); also: % is scaled to controls: 0 for no effect and ±100 for the full control effect
Outline: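 The SH-SY5Y reporter protocol was run at 3 concentrations up to 38.3 uM (primary) or 11 concentrations (follow-up): 16 h compound, 100 nM thapsigargin for 4 h, then extracellular luciferase luminescence.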

[5] = target: Glucocorticoid receptor (Homo sapiens) (UniProt P04150); test: GR-GFP Redistribution (AID 450;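 active = compounds whose dose series gives a full or clear partial fitted curve of increased nuclear translocation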; also: potency is read from the fitted curve at half-maximal effect); settings: U2OS GR-GFP nuclear translocation, laser cytometry, 2 h
Sequence of Glucocorticoid receptor (Homo sapiens) (P04150 whole entry, looked up, the tested form may be a part): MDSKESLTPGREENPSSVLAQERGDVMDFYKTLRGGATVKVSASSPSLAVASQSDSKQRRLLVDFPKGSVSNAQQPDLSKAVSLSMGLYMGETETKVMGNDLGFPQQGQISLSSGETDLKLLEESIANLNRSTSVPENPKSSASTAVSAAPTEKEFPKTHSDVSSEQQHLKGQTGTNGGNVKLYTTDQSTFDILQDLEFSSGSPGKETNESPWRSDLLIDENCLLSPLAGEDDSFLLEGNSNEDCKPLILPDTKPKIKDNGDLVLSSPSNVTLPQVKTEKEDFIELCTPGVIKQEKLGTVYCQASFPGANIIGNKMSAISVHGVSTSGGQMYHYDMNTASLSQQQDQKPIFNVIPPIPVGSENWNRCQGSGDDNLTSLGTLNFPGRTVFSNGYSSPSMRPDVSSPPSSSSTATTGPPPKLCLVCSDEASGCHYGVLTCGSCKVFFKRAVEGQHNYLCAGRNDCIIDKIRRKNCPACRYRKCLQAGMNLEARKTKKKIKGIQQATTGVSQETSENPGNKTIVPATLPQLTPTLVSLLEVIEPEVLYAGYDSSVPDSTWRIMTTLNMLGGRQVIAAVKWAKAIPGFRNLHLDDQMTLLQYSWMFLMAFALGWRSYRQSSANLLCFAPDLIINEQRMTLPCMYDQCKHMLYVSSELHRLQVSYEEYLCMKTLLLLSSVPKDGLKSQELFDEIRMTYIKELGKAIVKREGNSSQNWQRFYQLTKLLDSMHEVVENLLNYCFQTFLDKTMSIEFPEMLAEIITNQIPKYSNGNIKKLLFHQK

[6] = target: Glucocorticoid receptor (Homo sapiens) (UniProt P04150); test: GR-EFC Redistribution (AID 451; calls by dose curve; also: potency is read from the fitted curve at half-maximal effect); settings: CHO-K1 GR-EFC translocation, beta-gal luminescence, 2 h
Outline: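 Translocation of GR-ED fusion to nuclear EA restores b-gal, read by luminescence after 1 h room-temperature detection. Engineered CHO-K1 biosensor cells, 1,000/well, exposed 2 h at 37 C to titrations up to 46 uM final.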

[7] = target: Mitogen-activated protein kinase 10 (Mus musculus) (UniProt Q61831); test: JNK3 AlphaScreen Assay (AID 530; active = well fitted curve in either direction with a large enough effect, not every such curve was filed as active;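 also: kinase came from lysate of stimulated human HepG2 cells; signal reports phosphorylation of biotinylated GST-cJun 1-79 at Ser73 with 10 µM ATP; series mostly up to about 57 µM; % is scaled to controls: 0 for no effect and ±100 for the full control effect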)
Outline: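 Kinase buffer: 20 mM Tris-HCl pH 7.6, 10 mM MgCl2, 1 mM DTT, 0.1 mM Na3VO4, 0.01% Tween-20; ATP 10 uM. Substrate biotin-GST-cJun(1-79), enzyme from activated HepG2 lysates. Detection by Ser73 phospho-antibody AlphaScreen.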

[8] = Validation of Assay for Modulators of Lamin A Splicing (AID 1459; active = well fitted curve in the direction sought with a large enough effect in the signal ratio; the % refers to the signal ratio;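 also: cells exposed to compound for two days before reading; 0% is about no effect; ratio rise marks activators and ratio drop marks inhibitors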)
Outline: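 Splicing correction is reported by an EGFP-containing lamin A minigene in stably transfected S3 HeLa cells, while DsRed2 controls for viability and nonspecific signal. Cells are exposed to compounds for 48 hrs before the GFP over RFP ratio is taken.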

[9] = target: DNA repair nuclease/redox regulator APEX1 (Homo sapiens) (UniProt P27695); test: qHTS Validation Assay for Inhibitors of the Human Apurinic/apyrimidinic Endonuclease 1 (APE1) (AID 1705;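 also: TAMRA fluorescence gain over two minutes as APE1 cuts a quenched THF abasic duplex; series mostly up to about 57 µM; % is scaled to controls: 0 for no effect and ±100 for the full control effect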)
Outline: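 Endonuclease activity of human APE1 is followed as dequenching when the enzyme incises a tetrahydrofuran abasic site in a short duplex labelled 5'-TAMRA/3'-BHQ-2 (50 nM final), after 15 min enzyme–compound preincubation at room temperature.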

[10] = qHTS for differential inhibitors of proliferation of Plasmodium falciparum line 7G8 (AID 1815);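 also: potency is read from the fitted curve at half-maximal effect; parasite growth measured after three days of incubation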
[11] = qHTS for differential inhibitors of proliferation of Plasmodium falciparum line GB4 (AID 1816); settings: Potency: Plasmodium falciparum GB4 proliferation inhibition;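 also: potency is read from the fitted curve at half-maximal effect; parasite growth measured after 72 h incubation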
[12] = qHTS for differential inhibitors of proliferation of Plasmodium falciparum line 3D7 (AID 1876); also: potency is read from the fitted curve at half-maximal effect
[13] = qHTS for differential inhibitors of proliferation of Plasmodium falciparum line D10 (AID 1877);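 also: potency is read from the fitted curve at half-maximal effect; parasites grown with compound for 72 h before DNA staining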
[14] = qHTS for differential inhibitors of proliferation of Plasmodium falciparum line Dd2 (AID 1882); settings: Potency: Plasmodium falciparum Dd2 proliferation inhibition; also: potency is read from the fitted curve at half-maximal effect; nearly all actives have a fitted effect of over 65% in size
Outline: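 RBC culture, 0.3% parasitemia / 2.5% Hct final; cpd added by pin tool in DMSO; 72 h, 37 C, 5% CO2; lysis buffer + SYBR Green I, o/n RT dark; FI 485/535; norm. to artemisinin 0.29 uM and DMSO.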

[15] = qHTS for differential inhibitors of proliferation of Plasmodium falciparum line W2 (AID 1883); settings: Potency: Plasmodium falciparum W2 proliferation inhibition;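 also: potency is read from the fitted curve at half-maximal effect; parasites grown with compound for 72 h before lysis and staining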
[16] = qHTS for differential inhibitors of proliferation of Plasmodium falciparum line HB3 (AID 1886); settings: Potency: Plasmodium falciparum HB3 proliferation inhibition;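 also: potency is read from the fitted curve at half-maximal effect; parasites grown with compound for 72 h before SYBR Green readout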
[17] = target: ATP-dependent DNA helicase Q1 (Homo sapiens) (UniProt P46063); test: qHTS Validation Assay for Inhibitors of RecQ-Like Dna Helicase 1 (RECQ1) (AID 2353);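 also: plate controls were DMSO vehicle for no effect and enzyme-free control for full effect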
Sequence of ATP-dependent DNA helicase Q1 (Homo sapiens) (P46063 whole entry, looked up): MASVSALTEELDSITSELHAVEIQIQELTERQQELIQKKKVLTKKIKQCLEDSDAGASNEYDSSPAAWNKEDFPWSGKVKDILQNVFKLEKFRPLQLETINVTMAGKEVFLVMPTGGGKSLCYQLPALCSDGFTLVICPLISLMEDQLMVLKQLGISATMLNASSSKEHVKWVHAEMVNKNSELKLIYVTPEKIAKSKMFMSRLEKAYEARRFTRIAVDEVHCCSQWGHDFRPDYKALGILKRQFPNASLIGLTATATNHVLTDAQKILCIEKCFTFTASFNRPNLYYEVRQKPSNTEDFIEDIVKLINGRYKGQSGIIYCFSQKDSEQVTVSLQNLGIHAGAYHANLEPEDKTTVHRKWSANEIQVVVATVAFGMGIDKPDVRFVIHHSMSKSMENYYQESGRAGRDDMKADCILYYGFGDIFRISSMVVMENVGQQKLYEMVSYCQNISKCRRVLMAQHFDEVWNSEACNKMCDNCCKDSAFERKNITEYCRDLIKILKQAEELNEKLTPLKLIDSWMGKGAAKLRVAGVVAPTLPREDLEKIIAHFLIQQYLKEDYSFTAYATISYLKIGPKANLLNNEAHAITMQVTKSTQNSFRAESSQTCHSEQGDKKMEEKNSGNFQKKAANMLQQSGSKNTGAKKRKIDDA
Outline: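 RECQ1T1 50 nM; forked duplex (20 bp + 30-nt ss tails) 200 nM, ATP 2 mM final; pH 8.0, 2 mM MgCl2, 2.5 ug/ml poly(dI-dC); 15 min compound preincubation; discontinuous kinetic read over 2 h at RT.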

[18] = target: M-phase phosphoprotein 8 (Homo sapiens) (UniProt Q99549); test: qHTS Validation Assay for Inhibitors for MPP8 Chromodomain Interactions with Methylated Histone Tails (AID 488949);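 also: AlphaScreen signal from MPP8 chromodomain bound to biotinylated H3K9me3 peptide; top concentration of the series differs between compounds; % is scaled to controls: 0 for no effect and ±100 for the full control effect; nearly all actives have a fitted effect of over 55% in size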
Sequence of M-phase phosphoprotein 8 (Homo sapiens) (Q99549 whole entry, looked up): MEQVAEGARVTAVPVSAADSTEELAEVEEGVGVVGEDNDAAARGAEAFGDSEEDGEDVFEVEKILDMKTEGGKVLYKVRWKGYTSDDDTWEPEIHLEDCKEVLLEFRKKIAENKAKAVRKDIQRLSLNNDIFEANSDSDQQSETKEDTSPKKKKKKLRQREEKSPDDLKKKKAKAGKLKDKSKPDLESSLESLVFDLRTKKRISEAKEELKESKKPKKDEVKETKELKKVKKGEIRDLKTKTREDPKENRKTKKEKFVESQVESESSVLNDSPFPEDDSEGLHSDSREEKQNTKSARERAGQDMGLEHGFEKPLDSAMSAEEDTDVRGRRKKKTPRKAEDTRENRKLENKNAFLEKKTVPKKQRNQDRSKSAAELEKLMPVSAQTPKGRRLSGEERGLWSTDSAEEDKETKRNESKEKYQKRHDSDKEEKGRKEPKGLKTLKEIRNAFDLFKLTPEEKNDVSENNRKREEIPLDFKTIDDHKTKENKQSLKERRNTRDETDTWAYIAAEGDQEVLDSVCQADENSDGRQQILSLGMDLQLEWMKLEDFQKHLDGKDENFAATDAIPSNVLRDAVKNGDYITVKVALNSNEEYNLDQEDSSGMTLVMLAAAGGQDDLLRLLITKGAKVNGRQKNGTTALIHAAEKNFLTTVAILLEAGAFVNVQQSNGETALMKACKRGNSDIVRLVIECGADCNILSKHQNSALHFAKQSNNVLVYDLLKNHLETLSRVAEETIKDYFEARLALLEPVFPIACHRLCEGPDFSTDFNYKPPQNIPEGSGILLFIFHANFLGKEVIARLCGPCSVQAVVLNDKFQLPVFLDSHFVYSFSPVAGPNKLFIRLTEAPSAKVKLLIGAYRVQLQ
Outline: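 Disruption of the preformed MPP8–trimethyl-H3K9 peptide complex (both 50 nM, 30 min, RT) is measured after 30 min compound exposure, using AlphaScreen proximity beads; aurintricarboxylic acid titration serves as plate control.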

[19] = target: Thyrotropin receptor (Homo sapiens) (UniProt P16473); test: qHTS Assay for Antagonists of the Thyroid Stimulating Hormone Receptor (AID 488980); also: series mostly up to about 58 µM; 0% is about no effect
Sequence of Thyrotropin receptor (Homo sapiens) (P16473 whole entry, looked up): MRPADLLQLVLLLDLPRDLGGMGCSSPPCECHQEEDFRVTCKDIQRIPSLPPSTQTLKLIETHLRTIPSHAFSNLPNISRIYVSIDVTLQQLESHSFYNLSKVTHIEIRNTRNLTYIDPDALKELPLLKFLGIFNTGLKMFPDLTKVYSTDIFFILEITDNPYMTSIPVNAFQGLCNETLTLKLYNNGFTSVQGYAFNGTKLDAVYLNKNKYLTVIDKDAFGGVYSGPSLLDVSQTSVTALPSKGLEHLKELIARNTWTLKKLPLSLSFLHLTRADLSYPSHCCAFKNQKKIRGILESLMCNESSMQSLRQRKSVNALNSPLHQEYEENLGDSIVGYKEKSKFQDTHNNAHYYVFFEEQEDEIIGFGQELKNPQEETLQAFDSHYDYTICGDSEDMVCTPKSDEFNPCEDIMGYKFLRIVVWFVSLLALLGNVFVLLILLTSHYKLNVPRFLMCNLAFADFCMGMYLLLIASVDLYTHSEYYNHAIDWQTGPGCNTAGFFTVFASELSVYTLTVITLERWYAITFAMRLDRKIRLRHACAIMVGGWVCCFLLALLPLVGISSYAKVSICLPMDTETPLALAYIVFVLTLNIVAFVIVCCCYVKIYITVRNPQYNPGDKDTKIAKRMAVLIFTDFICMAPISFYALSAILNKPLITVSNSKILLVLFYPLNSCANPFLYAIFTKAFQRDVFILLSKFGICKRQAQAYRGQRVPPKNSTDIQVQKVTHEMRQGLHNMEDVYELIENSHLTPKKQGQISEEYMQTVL
Outline: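 Cells expressing human TSHR (HEK293) are dispensed in HBSS/HEPES containing 70 uM RO 20-1724, compound is added, then TSH at EC80 (4 nM final). Antibody in lysis buffer follows, 30 minutes at room temperature before HTRF detection.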

[20] = target: Thyrotropin-releasing hormone receptor (Homo sapiens) (UniProt P34981); test: qHTS for Small Molecule Agonists and Allosteric Enhancers of Human TRH Receptor: Validation Screen for Agonists (AID 493127;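 active = calcium activation more than 3 SD above the typical response in the agonist read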;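 also: intracellular calcium rise by fluo-8 fluorescence before TRH EC20 addition; 0% is about no effect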); settings: TRH receptor agonist cell assay; at 2 µM; hits give high values
Outline: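 Read-out: intracellular calcium release measured kinetically by FDSS (fluo-8, ex 480/em 530 nm), 1 reading/s after a 10-cycle baseline. TRHR cells, 2000/well, cultured 18 h at 33.5C, dye-loaded at room temp. Compound-evoked positive calcium signal flags agonists.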

[21] = target: Galactokinase (Homo sapiens) (UniProt P51570); test: qHTS Validation Assay for Inhibitors of Human Galactokinase (GALK) (AID 493189); also: 0% is about no effect
Sequence of Galactokinase (Homo sapiens) (P51570 whole entry, looked up): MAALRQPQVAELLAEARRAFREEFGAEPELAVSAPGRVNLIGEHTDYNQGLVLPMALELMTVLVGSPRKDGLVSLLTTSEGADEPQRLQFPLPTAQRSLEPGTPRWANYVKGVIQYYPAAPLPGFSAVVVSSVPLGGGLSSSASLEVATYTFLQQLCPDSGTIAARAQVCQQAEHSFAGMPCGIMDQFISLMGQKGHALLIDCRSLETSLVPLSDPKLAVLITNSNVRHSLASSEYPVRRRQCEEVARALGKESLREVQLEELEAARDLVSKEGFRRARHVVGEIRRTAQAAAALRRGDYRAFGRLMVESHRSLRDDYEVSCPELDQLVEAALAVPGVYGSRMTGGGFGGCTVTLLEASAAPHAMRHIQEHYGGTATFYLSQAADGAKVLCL
Outline: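 Compounds were pin-transferred into ATP buffer, then GALK-galactose mix was added (final 5 nM enzyme, 100 uM galactose, 35 uM ATP). After 1 h at room temperature, remaining ATP was measured luminescently.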

[22] = target: DNA dC->dU-editing enzyme APOBEC-3G (Homo sapiens) (UniProt Q9HC16); test: qHTS for inhibitors of Vif-A3G interactions: Validation (AID 588379); also: 0% is about no effect
Sequence of DNA dC->dU-editing enzyme APOBEC-3G (Homo sapiens) (Q9HC16 whole entry, looked up): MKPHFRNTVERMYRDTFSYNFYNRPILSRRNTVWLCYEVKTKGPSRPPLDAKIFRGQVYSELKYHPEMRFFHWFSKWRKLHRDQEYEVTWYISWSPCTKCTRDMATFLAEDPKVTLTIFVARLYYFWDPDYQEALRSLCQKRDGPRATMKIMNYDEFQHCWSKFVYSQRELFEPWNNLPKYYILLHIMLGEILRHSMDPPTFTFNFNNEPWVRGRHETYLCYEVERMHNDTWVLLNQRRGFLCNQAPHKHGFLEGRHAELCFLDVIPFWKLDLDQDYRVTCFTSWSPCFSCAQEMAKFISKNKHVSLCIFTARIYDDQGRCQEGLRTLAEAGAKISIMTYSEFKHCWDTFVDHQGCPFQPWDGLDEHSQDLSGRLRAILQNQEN
Outline: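 Yellow fluorescence (Ex 488, Em 500-530) of Vif-coexpressing HeLa A3G-eYFP cells, scanned by Acumen cytometer, reports blocked A3G degradation. Cells plated at 700/well overnight at 37 deg C before compound addition, then a further overnight compound incubation at 37 deg C.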

[23] = target: Voltage-gated inwardly rectifying potassium channel KCNH2 (Homo sapiens) (UniProt Q12809); test: qHTS Assay for Small Molecule Inhibitors of the Human hERG Channel Activity (AID 588834);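 also: potency is read from the fitted curve at half-maximal effect; lower thallium flux fluorescence means stronger hERG block; nearly all actives have a fitted effect of over 50% in size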
Sequence of Voltage-gated inwardly rectifying potassium channel KCNH2 (Homo sapiens) (Q12809 whole entry, looked up): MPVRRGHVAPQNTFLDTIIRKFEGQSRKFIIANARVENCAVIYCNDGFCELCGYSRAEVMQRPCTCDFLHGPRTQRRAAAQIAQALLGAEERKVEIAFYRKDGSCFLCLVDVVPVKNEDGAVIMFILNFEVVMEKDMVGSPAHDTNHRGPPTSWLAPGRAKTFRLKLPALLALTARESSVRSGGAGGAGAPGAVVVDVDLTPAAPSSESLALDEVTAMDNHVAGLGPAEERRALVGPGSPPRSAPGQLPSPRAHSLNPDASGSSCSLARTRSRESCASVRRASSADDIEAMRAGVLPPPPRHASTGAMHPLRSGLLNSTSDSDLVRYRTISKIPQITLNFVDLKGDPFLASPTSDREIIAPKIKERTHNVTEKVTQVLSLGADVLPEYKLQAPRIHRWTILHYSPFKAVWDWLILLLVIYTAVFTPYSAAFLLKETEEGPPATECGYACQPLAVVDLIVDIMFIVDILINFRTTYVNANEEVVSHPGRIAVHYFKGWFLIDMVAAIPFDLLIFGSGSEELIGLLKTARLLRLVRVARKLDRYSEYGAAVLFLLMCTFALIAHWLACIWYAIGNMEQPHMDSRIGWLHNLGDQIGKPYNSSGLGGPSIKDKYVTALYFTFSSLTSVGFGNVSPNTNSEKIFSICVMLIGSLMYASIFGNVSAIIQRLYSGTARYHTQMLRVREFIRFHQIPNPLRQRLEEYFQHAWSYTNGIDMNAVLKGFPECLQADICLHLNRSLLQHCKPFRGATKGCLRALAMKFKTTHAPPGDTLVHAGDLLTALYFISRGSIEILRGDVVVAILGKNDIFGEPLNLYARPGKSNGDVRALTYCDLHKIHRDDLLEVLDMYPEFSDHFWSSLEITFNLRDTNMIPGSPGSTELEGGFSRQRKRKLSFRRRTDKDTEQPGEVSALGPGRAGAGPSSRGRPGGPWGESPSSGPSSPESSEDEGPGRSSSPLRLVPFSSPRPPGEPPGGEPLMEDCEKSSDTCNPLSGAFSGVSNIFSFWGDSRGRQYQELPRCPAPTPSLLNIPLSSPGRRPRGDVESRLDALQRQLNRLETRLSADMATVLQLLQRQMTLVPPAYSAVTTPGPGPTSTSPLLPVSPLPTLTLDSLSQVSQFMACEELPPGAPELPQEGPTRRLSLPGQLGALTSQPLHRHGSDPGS
Outline: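 Cells were infected with hERG-BacMam virus for 4 hrs at room temperature, grown overnight, then seeded at 2000/well. After dye loading and roughly 10 min compound treatment, thallium influx was triggered and fluorescence recorded.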

N[C@@H](CCS(=O)O)C(=O)O
inactive: Potency [1] | Potency [2] | Potency [3] | Potency [4]

FC(F)(F)c1cc(CO[C@H]2CCCN[C@H]2c2ccccc2)cc(C(F)(F)F)c1
inactive: Potency [5] > 46 µM | Potency [6] > 46 µM | Potency [7] | outcome [8] | Potency [9] | Potency [17] | Potency [18] | outcome [19] | activation [20] 2.81% | outcome [21] | Potency [22] | Potency [1] | Potency [4]
active: Potency [10] 7.94 µM | Potency [11] 11.2 µM | Potency [12] 11.2 µM | Potency [13] 11.2 µM | Potency [14] 12.6 µM | Potency [15] 7.08 µM | Potency [16] 12.6 µM | Potency [23] 8.91 µM
